From PubChem BioAssay
Cruzain inh noDet: inhibitors of Trypanosoma cruzi cruzain without detergent | purified cruzain, Z-FR-AMC fluorescence, no detergent | P25779 | Potency, µM, hits mostly inhibitors | 2.3% of 200,000 active | AID 1476; also: nearly all actives have a fitted effect of over 40% in size
Target sequence (P25779 123-467 limits assumed): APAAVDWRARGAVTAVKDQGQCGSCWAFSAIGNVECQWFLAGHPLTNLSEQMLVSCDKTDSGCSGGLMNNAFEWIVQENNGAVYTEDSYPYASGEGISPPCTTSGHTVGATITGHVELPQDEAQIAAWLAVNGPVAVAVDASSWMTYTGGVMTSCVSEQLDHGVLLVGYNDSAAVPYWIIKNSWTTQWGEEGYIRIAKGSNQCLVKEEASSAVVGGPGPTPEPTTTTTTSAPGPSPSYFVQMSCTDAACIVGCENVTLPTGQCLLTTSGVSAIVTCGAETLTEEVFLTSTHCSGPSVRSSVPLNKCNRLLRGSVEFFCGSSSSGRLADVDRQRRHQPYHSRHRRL
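Purified cruzain at 1.5 nM, pre-incubated 15 min with compound at room temperature in 100 mM sodium acetate pH 5.5, 5 mM DTT, 0.00005% Triton X-100. Reaction started with 2 uM Z-FR-AMC; AMC fluorescence increase over 60 s gives rate.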
Cruzain inh Det: cruzain (T. cruzi) inhibition with detergent | P25779 | purified cruzain, Z-FR-AMC fluorescence, 0.01% Triton | Potency, µM, most hits filed as inhibitors | 0.43% of 200,000 active; also: nearly all actives have a fitted effect of over 40% in size
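Cysteine protease activity tested under reducing, mildly acidic conditions (100 mM sodium acetate pH 5.5, 5 mM DTT) plus 0.01% Triton X-100. Cruzain 1.5 nM; substrate Z-FR-AMC 2 uM; 15 min compound preincubation at room temperature.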
NS1 inh: influenza NS1 inhibition | Potency, µM (titrated, usually from 46.1 µM) | 0.4% of 270,000 active | AID 2326; calls by dose curve; also: actives are rising curves; nearly all actives have a fitted effect of over 50% in size
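In this qHTS, NS1 from influenza A is expressed in budding yeast, where it slows growth. Cells are switched from glucose to 2% galactose medium (pH 6.0, -URA), treated with compound, and growth recovery is read at OD600.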
Of the large screens only hits and unclear results are named; the others gave an inactive call; ! = not active in a repeat. The full list was thinned out, with hits kept by preference. Unless noted, calls follow the shape of the dose curve; as a rule, active = well fitted curve in the direction sought with a large enough effect; inconclusive = small, poorly fitted or top-dose-only effect, or another doubt; inactive = no such curve, though single readings can be large; an effect the other way counts as inactive or inconclusive.

CC(C)n1cc(/C=C2/NC(=O)N(c3cccc(Cl)c3)C2=O)c2ccccc21	Cruzain inh noDet 16µM
O=C1NC(=S)N/C1=C/c1cccc([N+](=O)[O-])c1	none (no result: Cruzain inh noDet, Cruzain inh Det)
CCOC(=O)C1=C(N)Oc2ccc(Br)cc2[C@@H]1[C@@H](C#N)C(=O)OCC	none (no result: NS1 inh)
COC(=O)C1C(O)CC[C@H]2CN3CCc4c([nH]c5ccccc45)C3C[C@H]12 (stereo not given in full)	none (no result: NS1 inh)
COc1ccccc1C(=O)Nc1nnc(SCC(=O)Nc2ccc3c(c2)oc2ccccc23)s1	Cruzain inh noDet 13µM
O=C(COc1ccc2ccccc2c1)NNC(=O)Cc1ccccc1	none
CCC1CCc2nc3sc(C(=O)Nc4cccc(F)c4)c(N)c3cc2C1 (stereo not given)	Cruzain inh noDet 5µM (no result: NS1 inh)
Cc1ccc(NC(=O)C(Nc2ccccc2)c2ccccc2)cc1 (stereo not given)	none
O=C(Nc1nnc(CC2=CCCCC2)s1)c1cccs1	none
Cc1ccc(Cl)cc1NC(=O)C(C)n1nnc2sc3c(c2c1=O)CCCC3 (stereo not given)	none (no result: NS1 inh)
CCOc1ccc(N(CC(=O)Nc2ccc(C)c(Cl)c2)S(C)(=O)=O)cc1	none (no result: Cruzain inh noDet, Cruzain inh Det)
O=C(COc1ccc2ccccc2c1)Nc1nc2ccccc2[nH]1	Cruzain inh noDet 25.1µM
CCNc1ncc2ncc(=O)n(Cc3ccc(F)cc3)c2n1	Cruzain inh Det inconclusive (no result: NS1 inh)
CC(C)Oc1ccc(CN2CCc3nc(Nc4ccc5c(c4)OCCO5)ncc3C2)cc1	none (no result: NS1 inh)
Cc1nn(CC(=O)N2CCN(c3ccc(Cl)cc3)CC2)c(=O)c2cccn12	Cruzain inh Det inconclusive
O=C(CNC(=O)c1ccc(Cl)cc1Cl)OCc1nc2ccccc2s1	Cruzain inh noDet 4µM, Cruzain inh Det 7.9µM
CCOC(=O)c1sc(NC(=O)COC(=O)CNC(=O)C2CCCCC2)c(C(=O)OCC)c1C	Cruzain inh Det 2.24µM
O=C(O)COCc1nc2ccccc2s1	none (no result: Cruzain inh noDet, Cruzain inh Det)
CCOCC(=O)Nc1nc2ccc(C)cc2s1	none
CCOC(=O)C1=C(O)/C(=C/c2ccc(OCC(=O)O)c(OCC)c2)SC1=Nc1ccc(C)cc1	none (no result: Cruzain inh noDet, Cruzain inh Det)
CCC(=O)Nc1cc(-c2cn3cccnc3n2)ccc1OC	none (no result: NS1 inh)
C[N+]1([C@H](CO)Cc2c[nH]c3ccccc23)Cc2ccccc2C1	none
Cc1cccc(CNc2nc(-c3ccccc3CN(C)C)nc3ccccc23)c1	none (no result: NS1 inh)
Cc1ccc(N=Cc2nc(-c3ccco3)oc2O)cc1	none
OC[C@H]1NC[C@@H](O)[C@@H](O)[C@H]1O	none (no result: NS1 inh)
CC(=O)NC1(C(F)(F)F)C(=O)Nc2c1c(=O)n(C)c(=O)n2C (stereo not given)	none
CCOc1cc(/C=C2\CCC/C(=C\c3cc(Cl)c(O)c(OCC)c3)C2=O)cc(Cl)c1O	Cruzain inh noDet 12.6µM
CCCc1ccc(S(=O)(=O)N2CCC(c3nnc(-c4cccc(C)c4)o3)CC2)cc1	none (no result: NS1 inh)
COc1cc(/C=C2/C(=N)N3C=CSC3=NC2=O)ccc1OCCCOc1c(C)cccc1C	none
ClC1=C(Cl)C2(Cl)C3C(Cl)C(Cl)CC3C1(Cl)C2(Cl)Cl (stereo not given)	none (no result: NS1 inh)
Clc1ccc(C2=Nn3c(nnc3-c3cccs3)SC2)cc1	Cruzain inh noDet 7.9µM
COc1ccccc1C(=O)Nc1cc(-c2ccc(C)cc2)no1	none
CC(=O)c1ccc(NC(=O)C2CCC(CNS(=O)(=O)c3ccc(Br)s3)CC2)cc1 (stereo not given)	none (no result: NS1 inh)
Cc1ccc(CNC(=O)c2ccc3c(c2)N(Cc2cccc(C)c2)C(=O)CS3)cc1	none (no result: NS1 inh)
Clc1ccc(C2=C3CCCCn4c(-c5ccccc5)c[n+](c43)C2)cc1	Cruzain inh noDet inconclusive, NS1 inh inconclusive
CCCCCc1c2c(cc(O)c1C(=O)O)OC(=O)c1c(cc(OC)cc1C(=O)CCCC)O2	none
CC(C)Oc1ccc(Br)cc1/C=N\NC(N)=S	Cruzain inh noDet 0.032µM, Cruzain inh Det 0.25µM
Clc1ccc2nc(NCc3ccccc3)c3nncn3c2c1	none (no result: NS1 inh)
C=CCn1c2ccccc2c2nnc(SC(CC)C(=O)Nc3sc4c(c3C#N)CCCC4)nc21 (stereo not given)	Cruzain inh noDet 25µM
CCn1c2ccccc2c2cc(N)ccc21	Cruzain inh noDet 7.9µM, NS1 inh inconclusive
Cc1c(C(=O)N(C)C)sc2c1c(=O)n(-c1ccc(Cl)c(Cl)c1)c(=O)n2CC(=O)N1CCCCC1C (stereo not given)	Cruzain inh noDet inconclusive (no result: NS1 inh)
Oc1ccc(CN2CCCc3ccccc32)c2cccnc12	Cruzain inh noDet 25µM
COc1ccc(C)cc1-n1nnnc1SCC(=O)c1ccc2c(c1)OCCO2	Cruzain inh noDet 25µM
Cc1cccc(Cn2c(=O)n3nc(-c4ccccc4)nc3c3ccccc32)c1	none (no result: NS1 inh)
CC1(C)CCC[C@@](C)([C@H]2CC[C@]3(C)[C@@H]2[C@H](O)C[C@@H]2[C@@]4(C)CC[C@H](O)C(C)(C)[C@@H]4[C@@H](O)C[C@]23C)O1	Cruzain inh noDet inconclusive (no result: NS1 inh)
Cc1cc(C)c2c(c1)/C(=N/NS(=O)(=O)c1ccccc1)CCC2	none
O=C(Oc1oc(-c2ccco2)nc1C=Nc1ccccc1)c1ccoc1	Cruzain inh noDet inconclusive, Cruzain inh Det 22.4µM
Cc1cccc(C(=O)Nc2nnc(SCC(=O)NC3CC3)s2)c1	none (no result: Cruzain inh noDet, Cruzain inh Det)
CCOC(=O)Cn1c(-c2nonc2NC(=O)c2ccccc2F)nc2ccccc21	Cruzain inh noDet 25.1µM
